The results in this text go back to PubChem BioAssay (NCATS).

For experiment [1], the system named is MCC-26. The experiment can be described thus: qHTS assay to identify novel small-molecules to repurpose for Merkel cell carcinoma treatment (AID 1296009). Note: nearly all actives have a fitted effect of over 60% in size. Note: potency is the fitted concentration of half-maximal effect. Particulars: MCC and control cell lines, CellTiter-Glo viability, 72 h; series mostly up to 46 µM. In a few lines: (§1)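 72 hr, 37 degree celsius; NPC 8-pt / MIPE 11-pt dose response; compound pinned in DMSO; CellTiter-Glo, 10 min RT, luminescence; normalized to no-cell and DMSO controls.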

For experiment [2], the system named is MKL-1. The experiment is described as above. Particulars: MCC and control cell lines, CellTiter-Glo viability, 72 h; series mostly up to 46 µM. A digest of the protocol:
as §1

In experiment [3] the test system is MKL-2. Described as above. The conditions noted are these: MCC and control cell lines, CellTiter-Glo viability, 72 h; series mostly up to 46 µM. A digest of the protocol:
as §1

Experiment [4] deals with UISO. The description is as above. Particulars: MCC and control cell lines, CellTiter-Glo viability, 72 h; series mostly up to 46 µM. In a few lines:
as §1

Experiment [5] concerns WaGa. The experiment is described as above. Particulars: MCC and control cell lines, CellTiter-Glo viability, 72 h; series mostly up to 46 µM. A digest of the protocol:
as §1

Experiment [6] concerns C33A. In words: Primary qHTS to identify gynecologic anti-cancer compounds using libraries of approved drugs and bioactive compounds (AID 1345084). Note: nearly all actives have a fitted effect of over 55% in size. Particulars: Gynecologic cancer cell panel viability, ATPlite luminescence, 48 h; series mostly up to 57.5 µM. In a few lines: (§2)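 48 h compound exposure at 37 C, 5% CO2; five-point qHTS. ATPlite luminescence readout of cell ATP.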

Experiment [7] concerns CAOV3. The experiment is described as above. The conditions noted are these: Gynecologic cancer cell panel viability, ATPlite luminescence, 48 h; series mostly up to 57.5 µM. In a few lines:
as §2

Experiment [8] relates to CASKI. The description is as above. The conditions noted are these: Gynecologic cancer cell panel viability, ATPlite luminescence, 48 h; series mostly up to 57.5 µM. In a few lines:
as §2

Experiment [9] relates to Es-2. Described as above. The conditions noted are these: Gynecologic cancer cell panel viability, ATPlite luminescence, 48 h; series mostly up to 57.5 µM. A digest of the protocol: as §2
Experiment [10] concerns HeLa. The description is as above. The conditions noted are these: Gynecologic cancer cell panel viability, ATPlite luminescence, 48 h; series mostly up to 57.5 µM. In a few lines: as §2
Experiment [11] deals with Hek293T. Described as above. The conditions noted are these: Gynecologic cancer cell panel viability, ATPlite luminescence, 48 h, control line for the selectivity index; series mostly up to 57.5 µM. A digest of the protocol:
as §2

Experiment [12] has as its system JEG-3. The experiment is described as above. The conditions noted are these: Gynecologic cancer cell panel viability, ATPlite luminescence, 48 h; series mostly up to 57.5 µM. A digest of the protocol: as §2
Experiment [13] relates to OV90. Described as above. The conditions noted are these: Gynecologic cancer cell panel viability, ATPlite luminescence, 48 h; series mostly up to 57.5 µM. A digest of the protocol:
as §2

Experiment [14] deals with PA-1. The experiment is described as above. The conditions noted are these: Gynecologic cancer cell panel viability, ATPlite luminescence, 48 h; series mostly up to 57.5 µM. A digest of the protocol: as §2
Experiment [15] concerns SKOV3. The description is as above. Particulars: Gynecologic cancer cell panel viability, ATPlite luminescence, 48 h; series mostly up to 57.5 µM. A digest of the protocol: as §2
Experiment [16] concerns Tov-21-G. The description is as above. The conditions noted are these: Gynecologic cancer cell panel viability, ATPlite luminescence, 48 h; series mostly up to 57.5 µM. A digest of the protocol: as §2
Experiment [17] deals with Tov112D. The description is as above. Particulars: Gynecologic cancer cell panel viability, ATPlite luminescence, 48 h; series mostly up to 57.5 µM. A digest of the protocol:
as §2

Experiment [18] is described as follows: Drug repurposing screens with cells derived from glioblastoma tumor samples (AID 1345199). Note: nearly all actives have a fitted effect of over 40% in size. Note: potency is the fitted concentration of half-maximal effect. Particulars: GBM patient neurospheres viability, ATP luminescence, 48 h. A digest of the protocol:
(§3)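 Four patient lines of CD133+ GBM neurospheres were screened at several concentrations; hits were retested in those lines plus three slower-growing GBM lines, using 48-hour treatment and ATP-based viability.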

Experiment [19] relates to astro. Described as above. The conditions noted are these: viability, ATP luminescence, 48 h; series mostly up to 45.9 µM. A digest of the protocol: as §3
Setting [20] is: at 45.9 µM (top of the series), tumour line D.
Where [21] appears, read: at 46.1 µM (top of the series), tumour line C.
Where [22] appears, read: at 45.9 µM (top of the series), tumour line B.
Setting [23] is: at 46 µM (top of the series), tumour line A.
Setting [24] is: at 20 µM (top of the series), tumour line C.
Where [25] appears, read: at 21.2 µM (top of the series), tumour line B.
Setting [26] is: at 21.2 µM (top of the series), tumour line D.
Where [27] appears, read: at 21.3 µM (top of the series), tumour line A.

Several values for one entry are separate records, joined by “and”; a condition that tells them apart may be missing. Equal values may be shown once. Inconclusive results are not listed. The source holds several records for some structures; these can differ, active in one and inactive in another. Activity calls are given as the source filed them. Calls come from the whole dose curve; as a rule, active = well fitted curve in the direction sought with a large enough effect; inconclusive = small, poorly fitted or top-dose-only effect, or another doubt; inactive = no such curve, though single readings can be large; an effect the other way counts as inactive or inconclusive.
% is set by controls: 0 for no effect and ±100 for the full control effect.

Regarding `COc1ccc(C(=O)CC(=O)c2ccc(C(C)(C)C)cc2)cc1`, the Potency result in experiment [1], in experiment [5], in experiment [6], in [7], in [8] and in experiment [9] was “inactive” each time. Besides, the Potency entry in experiment [10], in [11], in experiment [12], in [13], in experiment [14] and in experiment [15] was “inactive” throughout. The Potency result in experiment [16], in [17] and in [19] was “inactive” each time. For the same molecule, the Potency result in experiment [2] is “inactive and 1.05 µM (active)”; in experiment [3], 935 nM (active); in [4] it was “inactive and 11.8 µM (active)”. In addition, the activity, negative = cell killing in experiment [18] (setting [20]) is -26.5% (inactive); in experiment [18] (setting [21]) it was 3.24% (inactive).

Consider `CCN(C)C(=O)Oc1cccc([C@H](C)N(C)C)c1`, for which the Potency result in experiment [1], in experiment [2], in experiment [3], in [4], in experiment [5] and in [6] was “inactive” each time. Also, the Potency entry in experiment [7], in [8], in experiment [9], in [11], in experiment [12] and in experiment [13] was “inactive” each time. In addition, the Potency result in [14], in [15], in experiment [16], in [17] and in experiment [19] was “inactive” each time. Also, the values for the activity, negative = cell killing in experiment [18] (setting [22]), in [18] (setting [20]) and in experiment [18] (setting [21]) were -13.1% (inactive), -25.1% (inactive) and -30% (inactive), respectively. Also, the Potency in experiment [18] (tumour line A) was 20 µM (active).

Regarding `CC(C)C1CCC(C(=O)N[C@H](Cc2ccccc2)C(=O)O)CC1` (some centres not stated), the Potency entry in experiment [1], in experiment [2], in [3], in experiment [4], in experiment [5] and in experiment [6] was “inactive” throughout. The Potency entry in experiment [7], in [8], in [9], in [10], in experiment [11] and in [12] was “inactive” each time. Besides, the Potency result in [13], in experiment [14], in experiment [15], in experiment [16], in [17] and in [19] was “inactive” in each case. For the same molecule, the activity, negative = cell killing was -7.58% (inactive) in experiment [18] (setting [22]), 5.65% (inactive) in experiment [18] (setting [20]), -15.4% (inactive) in experiment [18] (setting [23]) and -13.4% (inactive) in [18] (setting [21]).

With `O=c1oc2c(O)c(O)cc3c(=O)oc4c(O)c(O)cc1c4c23`, the Potency result in experiment [1], in experiment [2], in [3], in experiment [4], in [5] and in experiment [6] was “inactive” each time. Besides, the Potency result in experiment [7], in [8], in experiment [9], in [10], in experiment [11] and in experiment [12] was “inactive” in each case. Moreover, the Potency entry in experiment [13], in [14], in experiment [15], in [16] and in experiment [17] was “inactive” in each case. Moreover, the activity, negative = cell killing is -21.4% (inactive) in experiment [18] (setting [22]) and -1.64% (inactive) in [18] (setting [21]).

With `C[C@@H]1C[C@H]2[C@@H]3CCC4=CC(=O)C=C[C@]4(C)[C@@]3(Cl)[C@@H](O)C[C@]2(C)[C@@]1(OC(=O)c1ccco1)C(=O)CCl`, the Potency entry in [1], in [6], in experiment [7], in experiment [8], in experiment [10] and in experiment [13] was “inactive” throughout. Further, the Potency entry in experiment [14], in experiment [15], in experiment [16], in experiment [17] and in experiment [19] was “inactive” each time. Further, the Potency in [2] is 16.6 µM (active); in [3], 29.9 µM (active) and 18.7 µM (active); in experiment [4], 20.9 µM (active); in experiment [5] it was 16.6 µM (active). Also, the activity, negative = cell killing is 13.7% (inactive) in experiment [18] (setting [24]), -9.13% (inactive) in [18] (setting [25]), -9.21% (inactive) in experiment [18] (setting [26]) and -28.2% (inactive) in [18] (setting [27]).

Regarding `C[C@@H]1CN(c2c(F)c(N)c3c(=O)c(C(=O)O)cn(C4CC4)c3c2F)C[C@H](C)N1`, the Potency entry in experiment [1], in experiment [2], in experiment [3], in experiment [4], in [5] and in experiment [6] was “inactive” each time. Further, the Potency entry in experiment [7], in experiment [8], in experiment [9], in experiment [11], in [12] and in experiment [13] was “inactive” in each case. The Potency entry in [14], in [15], in experiment [16], in experiment [17] and in experiment [19] was “inactive” throughout. In addition, the activity, negative = cell killing in [18] (setting [22]) is -1.03% (inactive); in experiment [18] (setting [20]), -17% (inactive); in experiment [18] (setting [23]), -8% (inactive); in experiment [18] (setting [21]) it was -3.77% (inactive).

As to `O=C(O)c1cccnc1`, the Potency entry in experiment [1], in experiment [2], in [3], in [4], in experiment [5] and in [6] was “inactive” in each case. For the same molecule, the Potency result in experiment [7], in experiment [8], in experiment [9], in [10], in experiment [11] and in experiment [12] was “inactive” throughout. The Potency entry in experiment [13], in [14], in experiment [15], in experiment [16], in [17] and in [19] was “inactive” in each case. Besides, the activity, negative = cell killing in experiment [18] (setting [22]) was -10% (inactive); in experiment [18] (setting [20]), -8.9% (inactive); in experiment [18] (setting [21]) it was -28.3% (inactive).

Turning to `COc1cnc(NS(=O)(=O)c2ccc(N)cc2)nc1`, the Potency entry in [1], in experiment [2], in [3], in [4], in experiment [6] and in experiment [7] was “inactive” each time. For the same molecule, the Potency entry in [8], in [9], in experiment [10], in experiment [11], in experiment [12] and in experiment [13] was “inactive” throughout. Moreover, the Potency result in experiment [14], in [15], in experiment [16], in experiment [17] and in experiment [19] was “inactive” each time. In experiment [5], the Potency entry is “inactive and 13.2 µM (active)”. Further, the activity, negative = cell killing in [18] (setting [24]) is -10.8% (inactive); in experiment [18] (setting [25]) it was -19.1% (inactive); in [18] (setting [26]), -2.41% (inactive); in experiment [18] (setting [27]) it was -32% (inactive).

Consider `O=C(O)c1cc(=O)[nH]c(=O)[nH]1`, for which the Potency result in experiment [1], in experiment [2], in experiment [3], in experiment [4], in experiment [5] and in experiment [6] was “inactive” each time. For the same molecule, the Potency result in [7], in [8], in experiment [9], in experiment [10], in experiment [11] and in experiment [12] was “inactive” throughout. In addition, the Potency entry in experiment [13], in [14], in experiment [15], in [16], in [17] and in experiment [19] was “inactive” in each case. Besides, the activity, negative = cell killing in experiment [18] (setting [22]) was -3.6% (inactive); in experiment [18] (setting [20]), 11.2% (inactive); in experiment [18] (setting [23]) it was -24.7% (inactive); in [18] (setting [21]), -0.704% (inactive).
